The nature of assay [1]: small molecules captured by biotinylated probe aFSTL3 – biochemical, small-molecule microarray, fluorescence 635/667, stem cell growth factor project, primary screen (AID 1064).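 Further: measures binding of the biotinylated anti-FSTL3 antibody to printed compounds.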 As to conditions: higher = more signal.
Assay [2] is described as follows: binders from COS7 lysate, DM2A8 probe, primary screen, torsin A project, cell lysate, small-molecule microarray, fluorescence 635/667 (AID 1065). The conditions noted are these: higher = more signal, COS7 lysate expressing mutant human TOR1A.
Assay [3] in a line: small molecules captured by biotinylated probe aFGF2 – biochemical, small-molecule microarray, fluorescence 635/667, stem cell growth factor project, primary screen (AID 1067).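 Further: measures binding of biotinylated aFGF2 protein to printed compounds on slides; z-score merges feature fluorescence and signal-to-noise across triplicate slides.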 The conditions noted are these: higher = more signal.
A short description of assay [4]: small molecules captured by biotinylated probe aFGF10 – biochemical, small-molecule microarray, fluorescence 635/667, stem cell growth factor project, primary screen (AID 1071).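 Further: score merges 667 nm spot intensity and signal to noise from triplicate slides.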 The conditions noted are these: higher = more signal.
Assay [5] has as its target Neurogenic locus notch homolog protein 2 (Homo sapiens) (UniProt Q04721). The assay is described as follows: small molecules binding Notch2 protein – biochemical, small-molecule microarray, 635 nm fluorescence, stem cell growth factors, primary screen (AID 1073). As to conditions: higher = more signal.
Assay [6] has as its target Pro-neuregulin-1, membrane-bound isoform (Homo sapiens) (UniProt Q02297). As to the kind of experiment: small molecules binding neuregulin-1 protein – biochemical, small-molecule microarray, fluorescence 635/667, psychiatric disease protein project, primary screen (AID 1075).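 Further: score combines 667 nm spot fluorescence with signal to noise.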 As to conditions: NRG1 binding, 635 nm fluorescence, higher = more signal.
For assay [7], the system named is Neuregulin-1 EGF-like domain. The assay is described as follows: small molecules binding NRG1 EGF domain – biochemical, small-molecule microarray, 635 nm fluorescence, primary screen (AID 1081).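 Further: binding of the protein to compounds printed on small-molecule microarray slides.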 As to conditions: higher = more signal.
A short description of assay [8]: FRG1 expression reporter modulators in myotubes – cell-based, C2C12 myotubes, firefly/Renilla luciferase, luminescence, FRG1 inhibition for FSHD, primary screen (AID 1084). The conditions noted are these: FRG1 promoter luciferase, higher = more signal, called active from +8 up or from −8 down.
The nature of assay [9]: small molecules captured by biotinylated probe aFST – biochemical, small-molecule microarray, fluorescence 635/667, stem cell growth factor project, primary screen (AID 1086).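 Further: score merges 667 nm fluorescence with signal-to-noise of each printed compound spot.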 The conditions noted are these: higher = more signal.
The nature of assay [10]: binders of probe aHhip on microarray, primary screen, stem cell growth factor project, biochemical, small-molecule microarray, fluorescence 635/667 (AID 1087).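 Further: score merges spot fluorescence at 667nm with spot signal to noise ratio.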 The conditions noted are these: higher = more signal.

Active and inactive are the calls of the source.

Sequence of Pro-neuregulin-1, membrane-bound isoform (Homo sapiens) (Q02297 whole entry, looked up, the tested form may be a part, canonical isoform): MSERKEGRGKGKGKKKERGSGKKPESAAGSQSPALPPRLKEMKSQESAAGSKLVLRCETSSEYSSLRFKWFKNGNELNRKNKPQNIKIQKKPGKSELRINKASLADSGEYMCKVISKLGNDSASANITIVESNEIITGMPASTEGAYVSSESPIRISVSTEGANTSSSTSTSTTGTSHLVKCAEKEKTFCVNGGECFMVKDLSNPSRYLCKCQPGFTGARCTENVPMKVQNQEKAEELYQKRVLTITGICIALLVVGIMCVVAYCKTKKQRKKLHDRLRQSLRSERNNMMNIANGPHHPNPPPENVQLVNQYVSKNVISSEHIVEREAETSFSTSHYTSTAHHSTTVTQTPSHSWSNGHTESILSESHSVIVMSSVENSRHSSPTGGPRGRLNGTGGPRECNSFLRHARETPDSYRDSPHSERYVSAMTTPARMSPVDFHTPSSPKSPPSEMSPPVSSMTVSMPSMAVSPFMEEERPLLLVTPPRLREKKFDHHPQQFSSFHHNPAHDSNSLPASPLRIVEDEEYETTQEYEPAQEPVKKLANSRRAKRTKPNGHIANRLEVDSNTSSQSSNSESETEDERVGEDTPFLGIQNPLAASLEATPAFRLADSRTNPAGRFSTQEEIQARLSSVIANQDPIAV
Sequence of Neurogenic locus notch homolog protein 2 (Homo sapiens) (Q04721 whole entry, looked up, canonical isoform): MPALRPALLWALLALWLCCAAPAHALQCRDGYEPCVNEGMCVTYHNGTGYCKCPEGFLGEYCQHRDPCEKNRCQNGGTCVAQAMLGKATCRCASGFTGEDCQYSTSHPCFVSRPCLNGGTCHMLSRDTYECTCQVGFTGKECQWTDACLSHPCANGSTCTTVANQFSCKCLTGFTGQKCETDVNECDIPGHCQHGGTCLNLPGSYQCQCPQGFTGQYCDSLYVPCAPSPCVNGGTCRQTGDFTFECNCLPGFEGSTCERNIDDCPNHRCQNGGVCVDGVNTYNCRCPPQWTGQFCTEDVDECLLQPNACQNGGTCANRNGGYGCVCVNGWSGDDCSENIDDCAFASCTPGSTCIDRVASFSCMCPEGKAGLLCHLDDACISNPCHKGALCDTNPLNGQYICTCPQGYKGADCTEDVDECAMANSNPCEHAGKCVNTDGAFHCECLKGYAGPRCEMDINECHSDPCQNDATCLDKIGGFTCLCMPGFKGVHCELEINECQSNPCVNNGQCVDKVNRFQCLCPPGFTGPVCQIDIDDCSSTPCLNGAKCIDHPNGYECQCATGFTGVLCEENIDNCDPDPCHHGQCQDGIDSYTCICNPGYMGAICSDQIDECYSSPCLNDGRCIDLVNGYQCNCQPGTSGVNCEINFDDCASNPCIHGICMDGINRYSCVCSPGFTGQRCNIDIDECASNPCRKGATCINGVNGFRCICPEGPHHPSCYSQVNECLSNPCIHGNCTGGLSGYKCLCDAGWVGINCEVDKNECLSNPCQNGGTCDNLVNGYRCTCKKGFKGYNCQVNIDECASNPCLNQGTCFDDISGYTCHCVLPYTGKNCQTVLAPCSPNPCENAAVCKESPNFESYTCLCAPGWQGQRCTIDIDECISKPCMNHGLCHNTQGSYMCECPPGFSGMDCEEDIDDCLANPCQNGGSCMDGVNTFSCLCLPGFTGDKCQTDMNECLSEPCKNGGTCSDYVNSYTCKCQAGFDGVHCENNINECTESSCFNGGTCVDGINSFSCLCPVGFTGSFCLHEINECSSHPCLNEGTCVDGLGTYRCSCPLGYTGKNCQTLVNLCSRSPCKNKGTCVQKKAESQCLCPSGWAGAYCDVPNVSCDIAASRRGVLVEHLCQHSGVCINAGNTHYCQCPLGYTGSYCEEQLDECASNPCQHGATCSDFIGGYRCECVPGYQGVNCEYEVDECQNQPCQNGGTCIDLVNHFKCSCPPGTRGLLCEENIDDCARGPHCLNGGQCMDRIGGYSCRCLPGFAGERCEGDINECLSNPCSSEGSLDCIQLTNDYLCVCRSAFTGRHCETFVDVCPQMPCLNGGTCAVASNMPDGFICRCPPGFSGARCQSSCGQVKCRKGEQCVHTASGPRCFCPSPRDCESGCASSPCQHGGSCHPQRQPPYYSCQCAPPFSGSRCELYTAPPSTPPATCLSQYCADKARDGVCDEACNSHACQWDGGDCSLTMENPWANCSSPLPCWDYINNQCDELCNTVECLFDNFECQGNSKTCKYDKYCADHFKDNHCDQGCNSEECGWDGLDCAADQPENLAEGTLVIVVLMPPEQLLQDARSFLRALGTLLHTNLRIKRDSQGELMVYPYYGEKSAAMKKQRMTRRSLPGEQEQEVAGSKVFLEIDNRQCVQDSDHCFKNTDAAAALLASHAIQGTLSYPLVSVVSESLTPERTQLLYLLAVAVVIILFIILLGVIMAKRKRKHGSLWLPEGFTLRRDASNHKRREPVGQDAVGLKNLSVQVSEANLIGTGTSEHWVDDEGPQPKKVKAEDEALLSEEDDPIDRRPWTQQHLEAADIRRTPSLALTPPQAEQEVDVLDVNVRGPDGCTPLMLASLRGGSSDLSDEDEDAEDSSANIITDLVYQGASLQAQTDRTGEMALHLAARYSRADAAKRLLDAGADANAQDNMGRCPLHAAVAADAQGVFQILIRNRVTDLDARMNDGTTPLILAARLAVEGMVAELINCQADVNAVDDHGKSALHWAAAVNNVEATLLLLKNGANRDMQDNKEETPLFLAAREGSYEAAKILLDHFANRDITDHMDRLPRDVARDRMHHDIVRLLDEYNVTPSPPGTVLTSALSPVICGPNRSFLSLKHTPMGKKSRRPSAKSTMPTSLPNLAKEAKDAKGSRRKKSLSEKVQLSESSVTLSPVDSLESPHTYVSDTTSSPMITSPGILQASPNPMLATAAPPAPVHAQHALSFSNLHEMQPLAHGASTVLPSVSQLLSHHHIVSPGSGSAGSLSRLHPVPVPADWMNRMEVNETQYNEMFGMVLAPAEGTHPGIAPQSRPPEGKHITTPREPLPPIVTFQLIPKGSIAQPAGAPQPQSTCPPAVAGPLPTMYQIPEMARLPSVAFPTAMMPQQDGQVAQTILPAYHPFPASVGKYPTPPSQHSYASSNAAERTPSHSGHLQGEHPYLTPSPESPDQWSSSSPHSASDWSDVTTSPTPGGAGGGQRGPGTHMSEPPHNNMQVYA

With `CO[C@@H]1COC(=O)CC=C[C@H](C)COC(=O)[C@H](Cc2ccccc2)NC(=O)CC=C[C@H]1C`, the composite z-score in assay [1] is -1.68; in [2], 1.69; in [3] it was -0.265; in [4], -0.416; in assay [5], -1.04; in assay [6], -0.409. Moreover, the composite z-score in assay [7] is 0.517; in assay [9] it was -0.515; in assay [10] it was -0.179. Also, the z-score in [8] was -0.533 (inactive).
For the compound `C[C@H]1COC(=O)[C@H](Cc2ccccc2)NC(=O)[C@@H](C)COC(=O)[C@H](Cc2ccccc2)NC1=O`, the composite z-score was -0.275 in assay [1]; 0.381 in [2]; -0.136 in [3]; 0.718 in [4]; 0.694 in assay [5]; 0.815 in assay [6]. The composite z-score in assay [7] is 1.11; in assay [9] it was 0.0531; in assay [10] it was -0.0994. Moreover, the z-score in [8] was -1.06 (inactive).
As for `O=C(CS)NCCCCCNC(=O)[C@H]1C[C@H]2C(=O)N[C@@H](Cc3ccccc3)C(=O)N2[C@H]1c1ccc(O)cc1`, the composite z-score in assay [1] was 0.593; in assay [2], 0.395; in assay [3], -0.0176; in assay [4], 0.645; in [5] it was 1.02; in [6], 0.541. Moreover, the composite z-score in assay [7] is 1.23; in assay [9], 0.446; in assay [10], -0.0919. Besides, in assay [8], the z-score is 0.658 (inactive).
With `O=C1O[C@@H](c2ccccc2)[C@@H](c2ccccc2)N2[C@@H](c3ccc(O)cc3)[C@]3(C(=O)Nc4ccccc43)[C@@H](C(=O)N3CCN(c4ncccn4)CC3)[C@H]12`, the composite z-score in assay [1] is 0.0022; in [2], 0.637; in assay [3], 0.142; in assay [4], 0.0271; in assay [5] it was -0.486; in assay [6], 0.474. In addition, the figures for the composite z-score in assay [7], in [9] and in [10] were 1.25, 0.0944 and 0.0274, respectively. Also, the z-score in [8] was -3.02 (inactive).
As for `C[C@@H]1NC(=O)CC=C[C@@H](C)[C@@H]2C=C[C@H](O)[C@@H](COC(=O)[C@H](C)NC(=O)CC=C[C@@H](C)[C@@H]3C=C[C@H](O)[C@@H](COC1=O)O3)O2`, the composite z-score in assay [1] is -0.703; in assay [2] it was 0.0339; in assay [3] it was -0.0511; in [4], 0.216; in [5] it was 0.0211; in [6] it was -0.428. The figures for the composite z-score in assay [7], in [9] and in assay [10] were -0.247, 0.229 and -0.0994, respectively. Also, the z-score in assay [8] was 0.587 (inactive).
Consider `CCCC[C@@H]1C[C@H]1[C@@H](NC(=O)c1ccccc1)c1ccccc1C(F)(F)F`, for which the composite z-score in assay [1] was determined as 0.135; in [2], 0.281; in [3] it was 0.149; in assay [4] it was 0.189; in assay [5], 1.13; in assay [6] it was 1.97. Besides, the composite z-score was 0.828 in assay [7], 0.819 in assay [9] and -0.189 in assay [10]. In addition, the z-score in assay [8] was 0.822 (inactive).
Consider `CO[C@@H]1COC(=O)[C@H](C)NC(=O)CC=C[C@@H](C)[C@H](OC)COC(=O)[C@H](C)NC(=O)CC=C[C@H]1C`, for which the composite z-score is -0.348 in [1]; 0.395 in [2]; -0.112 in assay [3]; 0.269 in assay [4]; 0.208 in [5]; -0.0025 in [6]. For the same compound, the results for the composite z-score in [7], in assay [9] and in assay [10] were 0.0912, 0.0054 and -0.146, respectively. In addition, the z-score in assay [8] was 0.0543 (inactive).
As for `COCC(=C=CC[C@H](O)c1ccc(OCCO)cc1)C[C@H](O)c1ccccn1`, the composite z-score in assay [1] is -0.103; in [2] it was 0.628; in [3], -0.156; in assay [4] it was -0.106; in [5], -0.499; in assay [6], 0.508. The composite z-score in assay [7] was 1.27; in assay [9], -0.192; in assay [10] it was -0.134. For the same compound, in assay [8], the z-score was 1.61 (inactive).
With `CCCC[C@@H]1C[C@H]1[C@@H](NC(=O)c1cccs1)c1ccc(Cl)cc1`, the composite z-score was 0.521 in [1]; -0.6 in [2]; -0.141 in [3]; -0.543 in assay [4]; -1.45 in assay [5]; -0.273 in assay [6]. Moreover, the composite z-score in [7] is -0.669; in [9], -0.531; in [10], -0.0003. Besides, the z-score in [8] is 0.902 (inactive).
On to `C#CCCCON=C1C[C@@H](O)[C@@H](O)[C@@H]2[C@@H]3C(=O)N(Cc4ccc5c(c4)OCO5)C(=O)[C@@H]3CC[C@H]12`, for which the composite z-score in [1] was -0.264; in [2] it was 0.933; in [3], -0.0533; in assay [4] it was 0.716; in [5] it was 0.624; in assay [6], 0.662. For the same compound, the values for the composite z-score in [7], in [9] and in assay [10] were 0.695, -0.0042 and -0.342, respectively. The z-score in [8] is 0.523 (inactive).
Consider `C[C@H]1COC(=O)[C@@H]2CCCN2C(=O)[C@@H](C)COC(=O)[C@@H]2CCCN2C1=O`, for which the composite z-score in assay [1] is -0.295; in assay [2], 0.491; in [3], -0.163; in assay [4] it was 0.0646; in assay [5], 0.415; in assay [6], -0.567. Besides, the composite z-score in assay [7] is -0.436; in assay [9], -0.041; in [10], -0.134. For the same compound, in assay [8], the z-score is -3.16 (inactive).
`O=C/C=C/c1ccccc1Cl`: the composite z-score is 0.206 in assay [1]; -0.0907 in assay [2]; -0.093 in assay [3]; -0.0502 in assay [4]; -0.221 in assay [5]; 1.05 in assay [6]. In addition, the composite z-score in assay [7] is -0.118; in assay [9], 0.224; in assay [10] it was 0.171. The z-score in [8] is 1.58 (inactive).
Turning to `CO[C@]12C=C(Br)[C@@H](C[C@@H]1c1ccccc1)[C@@]1(CO1)C2=O`, the composite z-score in assay [1] is -0.407; in assay [2], 0.215; in assay [3], -0.0336; in assay [4], 0.229; in assay [5] it was 0.308; in [6], -0.115. For the same compound, the composite z-score in assay [7] was -0.356; in assay [9], 0.0254; in [10], 0.0274. Further, in [8], the z-score is -0.358 (inactive).
With `CO[C@H]1COC(=O)[C@H](Cc2ccccc2)NC(=O)CC=C[C@@H](C)[C@H](OC)COC(=O)CC=C[C@@H]1C`, the composite z-score in assay [1] is -0.453; in assay [2], 0.421; in assay [3], -0.0643; in assay [4] it was 0.324; in assay [5], -0.156; in [6], 0.131. Further, the results for the composite z-score in [7], in assay [9] and in assay [10] were 0.316, 0.244 and -0.504, respectively. Also, in assay [8], the z-score is -0.244 (inactive).
On to `CN(C)CCCC[C@@H]1NC(=O)[C@@H]2C[C@H](C(=O)NCCCCCNC(=O)CS)[C@H](c3ccc(O)cc3)N2C1=O`, for which the composite z-score in assay [1] worked out at 0.174; in assay [2], 0.522; in [3], 0.0918; in [4] it was 0.429; in assay [5], 0.728; in assay [6], 0.264. In addition, the composite z-score in [7] is 1.22; in assay [9] it was -0.0694; in assay [10], 0.382. Moreover, in assay [8], the z-score was 0.47 (inactive).
`CO[C@@H]1COC(=O)CC=C[C@@H](C)[C@H](OC)COC(=O)CC=C[C@H]1C`: the composite z-score in assay [1] was -0.762; in assay [2], 1.22; in [3] it was -0.14; in assay [4], -0.228; in assay [5], -0.541; in assay [6], -0.503. Further, the values for the composite z-score in [7], in assay [9] and in assay [10] were -0.366, 0.169 and -0.16, respectively. Further, the z-score in assay [8] was 0.211 (inactive).
For `CC(C)[Si](OCC[C@H]1O[C@]2(C(=O)N(Cc3ccccc3)c3ccccc32)[C@@H](C)[C@@H]1[Si](C)(C)O)(C(C)C)C(C)C`, the composite z-score in assay [1] was -0.143; in [2] it was -0.149; in [3], -0.25; in assay [4] it was 0.164; in [5], -0.0407; in assay [6], 0.676. Also, the values for the composite z-score in assay [7], in assay [9] and in assay [10] were -0.0474, 0.292 and 0.0373, respectively. Moreover, the z-score in [8] is 0.562 (inactive).

These data come from PubChem BioAssay.
